Laboratory results published in PubChem BioAssay (NCATS).
Inconclusive results are not listed. Calls of active or inactive are those of the source. Unless noted, calls follow the shape of the dose curve; as a rule, active = well fitted curve in the direction sought with a large enough effect; inconclusive = small, poorly fitted or top-dose-only effect, or another doubt; inactive = no such curve, though single readings can be large; an effect the other way counts as inactive or inconclusive.

Columns and labels:
[1] = qHTS to identify inhibitors of the type 1 interferon - major histocompatibility complex class I in skeletal muscle: primary screen against the NCATS Mechanism Interrogation Plate v5.0 (MIPE) Libary (AID 1347411);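 also: plate controls were vehicle for no effect and reference inhibitor for full effect; nearly all actives have a fitted effect of over 65% in size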
Procedure, shortened: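 Immortalized human myoblasts (C25cl48) with HiBit knocked into endogenous HLA-B*08:01 were stimulated with 4 ng/ml IFN-beta and given compounds in 11-point 1:3 titration from 46 uM. After 24 h at 37 C, lytic HiBiT luminescence was read.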

[2] = biological target: Glutathione peroxidase 1 (Homo sapiens) (UniProt P07203); test: Primary qHTS Assay for Inhibitors of Recombinant Selenoprotein Glutathione Peroxidase 1 (GPX1) (AID 1845191); also: nearly all actives have a fitted effect of over 65% in size
Procedure, shortened: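 GR-coupled assay: compounds preincubated 30 min at room temperature with GPX1, then reaction started with CHP; final 10 nM GPX1, 1 mM GSH, 0.5 mM CHP, 0.5 mM NADPH, 100 nM GR, 0.01% BSA, pH 7.5 Tris buffer. NADPH fluorescence (340/450 nm) read at 0 and 15 min.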

[3] = biological target: Phospholipid hydroperoxide glutathione peroxidase GPX4 (Homo sapiens) (UniProt P36969); test: Primary qHTS Assay for Inhibitors of Recombinant Selenoprotein Glutathione Peroxidase 4 (GPX4) (AID 1845192); settings: outcome: dose series up to 50 µM unless noted; also: % is scaled to controls: 0 for no effect and ±100 for the full control effect; nearly all actives have a fitted effect of over 65% in size
Procedure, shortened: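 GR-coupled assay: recombinant GPX4 preincubated 30 min with compound at room temperature; final 200 nM GPX4, 1 mM GSH, 0.5 mM cumene hydroperoxide, 0.5 mM NADPH, 100 nM GR, 0.01% BSA, pH 7.5 Tris. NADPH fluorescence (340/450 nm) read at 0 and 15 min.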

[4] = qHTS drug screen for cell cycle checkpoint inhibitors in PARPi-resistant BRCA-mutant ovarian cancer cell lines. (AID 1963452; calls by dose curve); settings: PEO1/OlaR viability, CellTiter-Glo luminescence, 96 h, stronger effect = lower value
Procedure, shortened: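 PEO1, PEO4 and PEO1/OlaR ovarian cancer cells, 600 per well, exposed 96 h at 37C to a dilution series. Viability read by CellTiter-Glo luminescence, normalized to DMSO and empty wells; activity summarized as Z-AUC.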

[5] = Primary qHTS for inhibitors of nuclear receptor binding SET domain protein 2 (NSD2) in an isogenic RCH-ACV NSD2 p.E1099K mutant (9B) (AID 1645876); also: potency is read from the fitted curve at half-maximal effect; nearly all actives have a fitted effect of over 70% in size
[6] = qHTS assay to identify inhibitors of the type 1 interferon - major histocompatibility complex class I in skeletal muscle: Counter screen cell viability and HiBit confirmation (AID 1347412); settings: iHSKM muscle cells + IFN-b, HiBiT or CellTiter-Glo, 24 h, at 45.9 µM (top of the series); also: % is scaled to controls: 0 for no effect and ±100 for the full control effect; nearly all actives have a fitted effect of over 60% in size
Procedure, shortened: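 HLA-B*08:01–HiBiT knock-in immortalized human myoblasts (C25cl48) stimulated with 4.0 ng/ml human IFN-beta and dosed with compound in a 12-point 1:3 titration (top final 46 uM). After 24 hrs at 37 C, HiBiT lytic luminescence or CellTiter Glo ATP read out.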

[7] = measured here: PEO1 parental Z-AUC

Chain of Phospholipid hydroperoxide glutathione peroxidase GPX4 (Homo sapiens) (P36969 whole entry, looked up): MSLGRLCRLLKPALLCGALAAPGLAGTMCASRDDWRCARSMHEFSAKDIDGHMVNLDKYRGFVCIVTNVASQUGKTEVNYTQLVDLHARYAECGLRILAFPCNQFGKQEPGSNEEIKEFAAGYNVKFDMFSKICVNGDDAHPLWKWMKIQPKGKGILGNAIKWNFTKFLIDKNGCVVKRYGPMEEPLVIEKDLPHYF
Chain of Glutathione peroxidase 1 (Homo sapiens) (P07203 whole entry, looked up): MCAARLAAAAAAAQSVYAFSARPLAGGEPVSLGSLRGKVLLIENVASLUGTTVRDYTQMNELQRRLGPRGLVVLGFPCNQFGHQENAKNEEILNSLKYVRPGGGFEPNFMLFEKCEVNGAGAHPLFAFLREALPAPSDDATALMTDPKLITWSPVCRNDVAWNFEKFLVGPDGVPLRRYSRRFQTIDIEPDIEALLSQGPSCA

Row | SMILES | Potency [1] | Potency [2] | Potency [3] | Z-AUC [4] | Z-AUC [4, 7] | Z-AUC ([4]; measured here: PEO4 Z-AUC) | Potency [5] | activity change, negative = inhibition ([6]; HiBiT) | activity change, negative = inhibition ([6]; Viability)
1 | Cc1nc2cccc(N)c2c(=O)n1C1CCC(=O)NC1=O (stereo unspecified) | inactive | inactive | inactive | 1.24 (inactive) | 1.14 | 1.38 | – | – | –
2 | CC(C)C[C@H](NC(=O)[C@H](Cc1ccccc1)NC(=O)OCc1ccccc1)C(=O)C=O | inactive | – | inactive | 0.592 (inactive) | 0.57 | 0.338 | – | – | –
3 | C=CC(=O)N[C@H]1CCOC[C@H]1Nc1ncc2cc(-c3c(Cl)c(OC)cc(OC)c3Cl)ccc2n1 | inactive | inactive | inactive | 1.21 (inactive) | 0.408 | 0.57 | – | – | –
4 | NS(=O)(=O)c1ccc(NC(=S)N2CCN(C/C=C/c3ccccc3)CC2)cc1 | inactive | inactive | inactive | 0.177 (inactive) | -0.364 | -0.0827 | – | – | –
5 | CC/C(=C(/c1ccc(O)cc1)c1ccc(OCCNC)cc1)c1ccccc1 | – | inactive | inactive | 0.452 (inactive) | 0.257 | -0.283 | 33.2 µM (active) | -7.57% (inactive) | -19.4% (inactive)
